# From the supplement of paper PMC4466140
# B1: unnamed (peptide)
# chain: RLSRLLLSLPPESFT
# B2: unnamed (peptide)
# chain: LKVTPGRRAPTISKI
# Legend:
# Assay in all cases: SPOT peptide array binding signal intensity (averaged, normalized) (arbitrary units (background-subtracted, floor 0; scale differs between SH3 domains)); higher = stronger binding of the SH3 domain to the peptide
# AgAbp1 = molecular target: AgAbp1
# Procedure: (§1)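 GST-tagged SH3 domains from S. cerevisiae (Sc), A. gossypii (Ag), C. albicans (Ca) and S. pombe (Sp) were incubated at 10 ug/ml overnight at 4 C on cellulose SPOT membranes carrying 292 synthetic 15-mer peptides mined from the S. cerevisiae proteome (cysteines replaced by serines). Binding was detected with anti-GST antibody, HRP secondary and chemiluminescence, quantified with Genespotter, and reported as normalized spot intensities averaged over biological replicates.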
# AgBbc1 = molecular target: AgBbc1
# Procedure: as §1
# AgBem1-D1 = molecular target: AgBem1-D1
# Procedure: as §1
# AgBzz1-D1 = molecular target: AgBzz1-D1
# Procedure: as §1
# AgBzz1-D2 = molecular target: AgBzz1-D2
# Procedure: as §1
# AgCyk3 = molecular target: AgCyk3
# Procedure: as §1
# AgFus1 = molecular target: AgFus1
# Procedure: as §1
# AgHof1 = molecular target: AgHof1
# Procedure: as §1
# AgHse1 = molecular target: AgHse1
# Procedure: as §1
# AgLsb1 = molecular target: AgLsb1
# Procedure: as §1
# AgLsb4 = molecular target: AgLsb4
# Procedure: as §1
# AgMyo5 = molecular target: AgMyo5
# Procedure: as §1
# AgNbp2 = molecular target: AgNbp2
# Procedure: as §1
# AgRvs167 = molecular target: AgRvs167
# Procedure: as §1
# AgSho1 = molecular target: AgSho1
# Procedure: as §1
# AgSla1-D1-D2 = molecular target: AgSla1-D1-D2
# Procedure: as §1
# AgSla1-D3 = molecular target: AgSla1-D3
# Procedure: as §1
# CaAbp1-D1 = molecular target: CaAbp1-D1
# Procedure: as §1
# CaAbp1-D2 = molecular target: CaAbp1-D2
# Procedure: as §1
# CaBbc1 = molecular target: CaBbc1
# Procedure: as §1
# CaBem1-D1 = molecular target: CaBem1-D1
# Procedure: as §1
# CaBzz1-D1 = molecular target: CaBzz1-D1
# Procedure: as §1
# CaBzz1-D2 = molecular target: CaBzz1-D2
# Procedure: as §1
# CaCyk3 = molecular target: CaCyk3
# Procedure: as §1
# CaFus1 = molecular target: CaFus1
# Procedure: as §1
# CaHof1 = molecular target: CaHof1
# Procedure: as §1
# CaHse1 = molecular target: CaHse1
# Procedure: as §1
# CaLsb1 = molecular target: CaLsb1
# Procedure: as §1
# CaLsb4 = molecular target: CaLsb4
# Procedure: as §1
# CaMyo5 = molecular target: CaMyo5
# Procedure: as §1
# CaNbp2 = molecular target: CaNbp2
# Procedure: as §1
# CaRvs167 = molecular target: CaRvs167
# Procedure: as §1
# CaRvs167-3 = molecular target: CaRvs167-3
# Procedure: as §1
# CaSho1 = molecular target: CaSho1
# Procedure: as §1
# CaSla1-D1-D2 = molecular target: CaSla1-D1-D2
# Procedure: as §1
# CaSla1-D3 = molecular target: CaSla1-D3
# Procedure: as §1
# ScAbp1 = molecular target: ScAbp1
# Procedure: as §1
# ScBbc1 = molecular target: ScBbc1
# Procedure: as §1
# ScBem1-D1 = molecular target: ScBem1-D1
# Procedure: as §1
# ScBzz1-D1 = molecular target: ScBzz1-D1
# Procedure: as §1
# ScBzz1-D2 = molecular target: ScBzz1-D2
# Procedure: as §1
# ScCyk3 = molecular target: ScCyk3
# Procedure: as §1
# ScFus1 = molecular target: ScFus1
# Procedure: as §1
# ScHof1 = molecular target: ScHof1
# Procedure: as §1
# ScHse1 = molecular target: ScHse1
# Procedure: as §1
# ScLsb1 = molecular target: ScLsb1
# Procedure: as §1
# ScLsb2 = molecular target: ScLsb2
# Procedure: as §1
# ScLsb3 = molecular target: ScLsb3
# Procedure: as §1
# ScLsb4 = molecular target: ScLsb4
# Procedure: as §1
# ScMyo3 = molecular target: ScMyo3
# Procedure: as §1
# ScMyo5 = molecular target: ScMyo5
# Procedure: as §1
# ScNbp2 = molecular target: ScNbp2
# Procedure: as §1
# ScPex13 = molecular target: ScPex13
# Procedure: as §1
# ScRvs167 = molecular target: ScRvs167
# Procedure: as §1
# ScSho1 = molecular target: ScSho1
# Procedure: as §1
# ScSla1-D1-D2 = molecular target: ScSla1-D1-D2
# Procedure: as §1
# ScSla1-D3 = molecular target: ScSla1-D3
# Procedure: as §1
# SpAbp1-D1 = molecular target: SpAbp1-D1
# Procedure: as §1
# SpBbc1 = molecular target: SpBbc1
# Procedure: as §1
# SpBzz1-D1 = molecular target: SpBzz1-D1
# Procedure: as §1
# SpBzz1-D2 = molecular target: SpBzz1-D2
# Procedure: as §1
# SpCyk3 = molecular target: SpCyk3
# Procedure: as §1
# SpHof1 = molecular target: SpHof1
# Procedure: as §1
# SpHof1-2 = molecular target: SpHof1-2
# Procedure: as §1
# SpHof1-3 = molecular target: SpHof1-3
# Procedure: as §1
# SpHse1 = molecular target: SpHse1
# Procedure: as §1
# SpLsb1 = molecular target: SpLsb1
# Procedure: as §1
# SpLsb4 = molecular target: SpLsb4
# Procedure: as §1
# SpMyo1 = molecular target: SpMyo1
# Procedure: as §1
# SpNbp2 = molecular target: SpNbp2
# Procedure: as §1
# SpPex13 = molecular target: SpPex13
# Procedure: as §1
# SpRvs167 = molecular target: SpRvs167
# Procedure: as §1
# SpSla1-D1-D2 = molecular target: SpSla1-D1-D2
# Procedure: as §1
# SpSla1-D3 = molecular target: SpSla1-D3
# Procedure: as §1
binder,measurement,setting,value
B1,SPOT peptide array binding signal intensity,AgAbp1,21.5
same,SPOT peptide array binding signal intensity,AgBbc1,5.5
same,SPOT peptide array binding signal intensity,AgBem1-D1,356
same,SPOT peptide array binding signal intensity,AgBzz1-D1,101
same,SPOT peptide array binding signal intensity,AgBzz1-D2,145
same,SPOT peptide array binding signal intensity,AgCyk3,2
same,SPOT peptide array binding signal intensity,AgFus1,878
same,SPOT peptide array binding signal intensity,AgHof1,96.5
same,SPOT peptide array binding signal intensity,AgHse1,1240
same,SPOT peptide array binding signal intensity,AgLsb1,17.8
same,SPOT peptide array binding signal intensity,AgLsb4,108
same,SPOT peptide array binding signal intensity,AgMyo5,≤ 0
same,SPOT peptide array binding signal intensity,AgNbp2,47.5
same,SPOT peptide array binding signal intensity,AgRvs167,6.5
same,SPOT peptide array binding signal intensity,AgSho1,70
same,SPOT peptide array binding signal intensity,AgSla1-D1-D2,85
same,SPOT peptide array binding signal intensity,AgSla1-D3,5.5
same,SPOT peptide array binding signal intensity,CaAbp1-D1,152
same,SPOT peptide array binding signal intensity,CaAbp1-D2,48
same,SPOT peptide array binding signal intensity,CaBbc1,73.5
same,SPOT peptide array binding signal intensity,CaBem1-D1,1
same,SPOT peptide array binding signal intensity,CaBzz1-D1,46
same,SPOT peptide array binding signal intensity,CaBzz1-D2,138
same,SPOT peptide array binding signal intensity,CaCyk3,17
same,SPOT peptide array binding signal intensity,CaFus1,3850
same,SPOT peptide array binding signal intensity,CaHof1,0.5
same,SPOT peptide array binding signal intensity,CaHse1,33.5
same,SPOT peptide array binding signal intensity,CaLsb1,1.5
same,SPOT peptide array binding signal intensity,CaLsb4,37.5
same,SPOT peptide array binding signal intensity,CaMyo5,28
B2,SPOT peptide array binding signal intensity,AgAbp1,22
same,SPOT peptide array binding signal intensity,AgBbc1,41
same,SPOT peptide array binding signal intensity,AgBem1-D1,63.5
same,SPOT peptide array binding signal intensity,AgBzz1-D1,81
same,SPOT peptide array binding signal intensity,AgBzz1-D2,24
same,SPOT peptide array binding signal intensity,AgCyk3,3
same,SPOT peptide array binding signal intensity,AgFus1,22
same,SPOT peptide array binding signal intensity,AgHof1,15
same,SPOT peptide array binding signal intensity,AgHse1,18.5
same,SPOT peptide array binding signal intensity,AgLsb1,≤ 0
same,SPOT peptide array binding signal intensity,AgLsb4,≤ 0
same,SPOT peptide array binding signal intensity,AgMyo5,5.5
same,SPOT peptide array binding signal intensity,AgNbp2,1920
same,SPOT peptide array binding signal intensity,AgRvs167,1.17
same,SPOT peptide array binding signal intensity,AgSho1,≤ 0
same,SPOT peptide array binding signal intensity,AgSla1-D1-D2,7.5
same,SPOT peptide array binding signal intensity,AgSla1-D3,1
same,SPOT peptide array binding signal intensity,CaAbp1-D1,435
same,SPOT peptide array binding signal intensity,CaAbp1-D2,160
same,SPOT peptide array binding signal intensity,CaBbc1,247
same,SPOT peptide array binding signal intensity,CaBem1-D1,5
same,SPOT peptide array binding signal intensity,CaBzz1-D1,154
same,SPOT peptide array binding signal intensity,CaBzz1-D2,148
same,SPOT peptide array binding signal intensity,CaCyk3,18
same,SPOT peptide array binding signal intensity,CaFus1,≤ 0
same,SPOT peptide array binding signal intensity,CaHof1,0.5
same,SPOT peptide array binding signal intensity,CaHse1,0.5
same,SPOT peptide array binding signal intensity,CaLsb1,≤ 0
same,SPOT peptide array binding signal intensity,CaLsb4,≤ 0
same,SPOT peptide array binding signal intensity,CaMyo5,6.25
same,SPOT peptide array binding signal intensity,CaNbp2,2720
same,SPOT peptide array binding signal intensity,CaRvs167,1.5
same,SPOT peptide array binding signal intensity,CaRvs167-3,27.5
same,SPOT peptide array binding signal intensity,CaSho1,15.5
same,SPOT peptide array binding signal intensity,CaSla1-D1-D2,56
same,SPOT peptide array binding signal intensity,CaSla1-D3,1.5
same,SPOT peptide array binding signal intensity,ScAbp1,21
same,SPOT peptide array binding signal intensity,ScBbc1,1.75
same,SPOT peptide array binding signal intensity,ScBem1-D1,9
same,SPOT peptide array binding signal intensity,ScBzz1-D1,26
same,SPOT peptide array binding signal intensity,ScBzz1-D2,5.5
same,SPOT peptide array binding signal intensity,ScCyk3,10
same,SPOT peptide array binding signal intensity,ScFus1,0.5
same,SPOT peptide array binding signal intensity,ScHof1,≤ 0
same,SPOT peptide array binding signal intensity,ScHse1,99
same,SPOT peptide array binding signal intensity,ScLsb1,≤ 0
same,SPOT peptide array binding signal intensity,ScLsb2,3
same,SPOT peptide array binding signal intensity,ScLsb3,21.5
same,SPOT peptide array binding signal intensity,ScLsb4,≤ 0
same,SPOT peptide array binding signal intensity,ScMyo3,39.5
same,SPOT peptide array binding signal intensity,ScMyo5,20.2
same,SPOT peptide array binding signal intensity,ScNbp2,4490
same,SPOT peptide array binding signal intensity,ScPex13,≤ 0
same,SPOT peptide array binding signal intensity,ScRvs167,0.333
same,SPOT peptide array binding signal intensity,ScSho1,33
same,SPOT peptide array binding signal intensity,ScSla1-D1-D2,61.5
same,SPOT peptide array binding signal intensity,ScSla1-D3,32.8
same,SPOT peptide array binding signal intensity,SpAbp1-D1,170
same,SPOT peptide array binding signal intensity,SpBbc1,1
same,SPOT peptide array binding signal intensity,SpBzz1-D1,332
same,SPOT peptide array binding signal intensity,SpBzz1-D2,1.25
same,SPOT peptide array binding signal intensity,SpCyk3,1.5
same,SPOT peptide array binding signal intensity,SpHof1,37.8
same,SPOT peptide array binding signal intensity,SpHof1-2,0.5
same,SPOT peptide array binding signal intensity,SpHof1-3,165
same,SPOT peptide array binding signal intensity,SpHse1,67.8
same,SPOT peptide array binding signal intensity,SpLsb1,≤ 0
same,SPOT peptide array binding signal intensity,SpLsb4,30
same,SPOT peptide array binding signal intensity,SpMyo1,352
same,SPOT peptide array binding signal intensity,SpNbp2,8
same,SPOT peptide array binding signal intensity,SpPex13,≤ 0
same,SPOT peptide array binding signal intensity,SpRvs167,≤ 0
same,SPOT peptide array binding signal intensity,SpSla1-D1-D2,4
same,SPOT peptide array binding signal intensity,SpSla1-D3,≤ 0
